Hit rate of the full screen: of about 330,000 compounds, about 10,000 (3%) were called active. For the sample, actives were picked, then their nearest neighbours and some compounds at random. A number with no mark means an inactive call.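 Rule for the calls: active = inhibition of at least 50% at 8 µM in the primary screen; inactive = the rest.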

Sequence of Protein Mdm4 (Homo sapiens) + E3 ubiquitin-protein ligase Mdm2 (Homo sapiens) (O15151 whole entry, looked up): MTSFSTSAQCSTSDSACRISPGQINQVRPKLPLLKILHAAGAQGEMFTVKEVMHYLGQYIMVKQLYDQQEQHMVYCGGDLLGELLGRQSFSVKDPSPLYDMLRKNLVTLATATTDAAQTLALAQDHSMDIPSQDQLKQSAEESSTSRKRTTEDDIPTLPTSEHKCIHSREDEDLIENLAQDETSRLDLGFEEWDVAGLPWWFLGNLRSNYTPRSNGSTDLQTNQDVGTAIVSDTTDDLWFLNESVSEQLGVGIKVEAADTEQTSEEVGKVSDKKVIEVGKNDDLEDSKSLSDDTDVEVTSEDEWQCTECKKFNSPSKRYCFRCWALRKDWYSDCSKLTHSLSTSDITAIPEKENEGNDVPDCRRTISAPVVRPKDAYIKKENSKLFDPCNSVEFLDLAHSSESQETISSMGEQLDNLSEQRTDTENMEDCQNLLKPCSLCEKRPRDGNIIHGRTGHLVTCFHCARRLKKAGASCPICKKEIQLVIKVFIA
Sequence of Protein Mdm4 (Homo sapiens) + E3 ubiquitin-protein ligase Mdm2 (Homo sapiens) (Q00987 whole entry, looked up): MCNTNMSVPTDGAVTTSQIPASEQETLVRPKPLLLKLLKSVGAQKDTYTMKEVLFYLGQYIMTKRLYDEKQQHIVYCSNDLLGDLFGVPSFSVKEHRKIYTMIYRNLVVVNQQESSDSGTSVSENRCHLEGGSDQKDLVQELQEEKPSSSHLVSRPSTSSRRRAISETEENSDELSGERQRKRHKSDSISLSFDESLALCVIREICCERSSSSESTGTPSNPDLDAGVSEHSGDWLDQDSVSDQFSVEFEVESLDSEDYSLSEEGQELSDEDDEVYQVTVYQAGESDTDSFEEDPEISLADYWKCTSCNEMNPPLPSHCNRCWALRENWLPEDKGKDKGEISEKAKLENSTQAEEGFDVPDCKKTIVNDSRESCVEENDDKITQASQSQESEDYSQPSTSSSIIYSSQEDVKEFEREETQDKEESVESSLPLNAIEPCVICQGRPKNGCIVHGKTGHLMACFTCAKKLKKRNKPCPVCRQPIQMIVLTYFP

This assay has as its target Protein Mdm4 (Homo sapiens) + E3 ubiquitin-protein ligase Mdm2 (Homo sapiens) (UniProt O15151+Q00987). Put plainly: disruptors of Mdm2/MdmX RING complex – cell-based, luminescence, split luciferase, SaOS-2, uHTS, primary screen (AID 485346). To be noted: SaOS-2 split-luciferase Mdm2/MdmX complementation, at 8 µM, active compounds read high.
`O=C(Nc1ccc2c(c1)OCCO2)c1cnccn1`: the inhibition was -7.26%.

Consider `O=C(Nc1nnc(-c2ccc(Cl)cc2)o1)c1ccccc1Br`, for which the inhibition was -13.3%.

Take `CN(c1ccccc1)S(=O)(=O)c1cc(C(=O)OCC(=O)N2CCN(C(=O)c3ccco3)CC2)ccc1Cl`: the inhibition is 15.6%.

Regarding `COc1ccc(CNS(=O)(=O)c2cc3c4c(c2)CCN4C(=O)CC3)cc1`, the inhibition was -14.5%.

Consider `OCC[C@H]1C[C@@H](O)[C@H](O)[C@]2(OCCCc3ccccc32)O1`, for which the inhibition was 8.75%.

In the case of `COc1ccc(CCOC2OC(CO)C(OC(=O)/C=C/c3ccc(O)c(OC)c3)C(O[C@H]3O[C@@H](C)[C@H](O)[C@@H](O)[C@H]3O)C2O)cc1O` (stereo not given in full), the inhibition is -29.1%.

Consider `CC(=O)N1CCN(CC(=O)Nc2ccc(SC(F)F)cc2)CC1`, for which the inhibition is -2.95%.

As for `O=P(O)(CN1CCCCCC1)C1Cc2ccccc2C1`, the inhibition was 10.7%.

On to `O=C1/C(=C/c2ccc(F)cc2)SC(=S)N1CCCC(=O)N1CCCCC1CCO` (stereo not given), for which the inhibition was 81.8% (active).

As to `COc1cc(C2C(C#N)=C(N)Oc3n[nH]c(-c4ccccn4)c32)cc(OC)c1OC` (stereo not given), the inhibition is 1.17%.

As for `CCCCCCCCCCOC(=O)Cn1c(COc2ccc(C)cc2)[n+](C)c2ccccc21`, the inhibition was 91.9% (active).

Regarding `CSc1ccc(-c2c(C#N)c(N)nc3c2c(C)nn3-c2ccccc2)cc1`, the inhibition was 40.5%.

Take `Cc1cc(NC(=O)CCC(=O)N(CC(=O)NCC2CCCO2)c2ccccc2C)no1` (stereo not given): the inhibition was 11.6%.

As to `CC(C)(C)OC(=O)CNC(=O)c1[nH]cnc1C(=O)N[C@@H](Cc1ccccc1)C(=O)OCc1ccccc1`, the inhibition was 9.35%.

Turning to `O=C(/C=C/c1ccc(Cl)cc1)Nc1ccc(Br)cn1`, the inhibition is 77.5% (active).

As to `COc1cccc(NC(=O)CCc2nnc3ccc(N4CCC(C)CC4)nn23)c1`, the inhibition was 6.23%.

For the molecule `CC(C)c1ccc(Cc2nnc(NCCCO)[nH]c2=O)cc1`, the inhibition was -3.05%.

Consider `CC[n+]1cc(C)ccc1/C=C/c1ccc(N(C)C)cc1`, for which the inhibition was 81.1% (active).

As for `COc1cccc(CC(=O)OCC(=O)NCc2ccc3c(c2)OCO3)c1`, the inhibition is 1.87%.

Turning to `CCOc1cc(N2CCOCC2)c(OCC)cc1NC(=O)c1cc(C)nc2ccccc12`, the inhibition was -16.5%.

On to `COc1ccc(CCNC(=O)COC(=O)c2cnc(Cl)c(Cl)c2)cc1`, for which the inhibition is -24.9%.

Regarding `Cc1ccccc1NC(=O)Nc1ccccc1N1CCCCC1`, the inhibition is 2.88%.

With `COc1cc(OC)cc(C(=O)OCC(=O)Nc2sccc2C(N)=O)c1`, the inhibition was -6.16%.

`C[C@@H](O)c1nc2ccccc2n1N`: the inhibition is -21.5%.

With `CCc1ccc2nc(N(CCCN(C)C)C(=O)c3ccc4c(c3)OCCO4)sc2c1`, the inhibition is 39.7%.

The term inhibition denotes the relative decrease from the control value, in per cent.
